# Experimental data taken from PubChem BioAssay AID372 (MTDP, 2006).
# Hit rate of the full screen: of about 100,000 compounds, about 770 (0.77%) were called active. The sample holds actives, similar compounds and a random draw of the others, so the mix is not that of the screen. No stated cut-off is given here; in the data, active means inhibition above about 50%; inactive means the rest.
# Target: Gag-Pol polyprotein (Human immunodeficiency virus type 1 group M subtype B (isolate HXB2)) (UniProt P04585)
# Test: RNase H inhibition, HIV 1 Gag Pol polyprotein, FRET biochemical assay, screening (AID 372)
# Details: HIV-1 RT RNase H, FRET RNA/DNA substrate fluorescence; at 10 µM; stronger effect = higher value
row,SMILES,inhibition
1,O=C1CSC(c2ccc(Cl)c(Cl)c2)N1CCc1ccccc1 (configuration not stated),7% (inactive)
2,COc1ccc(C(=O)Nc2ccc3nn(-c4ccccc4)nc3c2)cc1[N+](=O)[O-],18% (inactive)
3,Cc1cc(C)c2oc(-c3ccc(NC(=O)/C=C/c4cccc([N+](=O)[O-])c4)cc3)nc2c1,16% (inactive)
4,COc1ccc(C(=O)NC(=S)Nc2ccc(Cl)cn2)cc1Br,23% (inactive)
5,COc1ccccc1N1CCN(/N=C/C=C\c2ccco2)CC1,8% (inactive)
6,Oc1ccc(C=Nc2ccc(Cl)c(Cl)c2)cc1O,17% (inactive)
7,CC1=C(C(=O)OCCc2ccccc2)C(c2ccccc2Br)C2=C(CC(c3ccccc3)CC2=O)N1 (configuration not stated),26% (inactive)
8,Cc1sc(NC(=O)C2C3C=CC(C3)C2C(=O)O)c(C(N)=O)c1C (configuration not stated),6% (inactive)
9,N#C/C(=C\c1ccccc1)C(=O)Nc1ccccc1Br,9% (inactive)
10,Cc1ccccc1-c1nc2ccccc2c(=O)n1/N=C/c1c[nH]c2ccccc12,10% (inactive)
11,C=CCN1C(=O)C(Cc2ccc(F)cc2)S/C1=N\N=C\c1ccco1 (configuration not stated),3% (inactive)
12,CCOC(=O)c1sc(NC(=O)c2ccc(Br)o2)c(C(N)=O)c1C,0% (inactive)
13,O=C(N/N=C/c1ccc([N+](=O)[O-])cc1)c1cc(-c2ccc3ccccc3c2)n[nH]1,50% (active)
14,Cc1ccc(S(=O)(=O)/N=C2/C=C(N3CCOCC3)C(=O)c3ccccc32)cc1,5% (inactive)
15,COc1ccc(-n2nc3ccc(NC(=O)c4ccc(C)c(C)c4)cc3n2)cc1,8% (inactive)
16,O=C(Cc1ccccc1)Nc1ccc2oc(-c3cccc(Cl)c3)nc2c1,6% (inactive)
17,CC1=C(C#N)C(c2ccccc2C(F)(F)F)C2=C(CCCC2=O)N1 (configuration not stated),12% (inactive)
18,COc1cc(OC)cc(C(=O)N2CCN(Cc3ccccc3[N+](=O)[O-])CC2)c1,6% (inactive)
19,CN1c2ccccc2-c2ccccc2C12C=Cc1cc(Br)ccc1O2 (configuration not stated),6% (inactive)
20,O=C(/C=C/c1cccc([N+](=O)[O-])c1)Nc1ccc(-c2nc3ccccc3o2)c(O)c1,14% (inactive)
21,CCc1ccc(C2Nc3ccccc3NC3=C2C(=O)CC(c2ccc(OC)cc2)C3)s1 (configuration not stated),7% (inactive)
22,COc1cc(C(=O)N/C(=C/c2ccc(Br)cc2)C(=O)NC(C)C(=O)O)cc(OC)c1OC (configuration not stated),3% (inactive)
23,C=CCNC(=O)Nc1ccc2nc(-c3ccccc3)c(-c3ccccc3)nc2c1,15% (inactive)
24,CC1=NN(c2ccc(C)cc2)C(=O)/C1=C\c1ccc2c(c1)OCO2,2% (inactive)
25,CCOC(=O)C1=C(C)N=c2s/c(=C\c3ccc(-c4cc(C)c(C)c([N+](=O)[O-])c4)o3)c(=O)n2C1c1ccccc1 (configuration not stated),46% (inactive)

row,SMILES,inhibition
1,Cc1cc(NS(=O)(=O)c2ccc(NC(=O)c3cc(Cl)cc(Cl)c3)cc2)no1,0% (inactive)
2,O=C1c2ccc(-c3nc4ccccc4c(=O)o3)cc2C(=O)N1c1cccc(I)c1,0% (inactive)
3,O=C1NC(=S)N/C1=C\c1ccc(-c2cc([N+](=O)[O-])ccc2Br)o1,50% (active)
4,CC1=C(C#N)C(=O)NC(=O)/C1=C\c1ccc(-c2cccc(Cl)c2)o1,33% (inactive)
5,CCc1ccccc1NC(=O)c1nn2c(c1Cl)NC(c1ccc(C)cc1)CC2C(F)(F)F (configuration not stated),9% (inactive)
6,COC(=O)c1ccc(C2N(O)C3CCCCC3N2O)cc1 (configuration not stated),15% (inactive)
7,COc1cccc(C(=O)Nc2ccc(-c3nc4cc(C)ccc4o3)c(O)c2)c1,36% (inactive)
8,O=P(O)(OC(c1ccccc1)C(F)(F)F)c1ccccc1 (configuration not stated),2% (inactive)
9,COc1ccc(CCC(=O)Nc2sc3c(c2C(N)=O)CCCCCC3)cc1,12% (inactive)
10,CCOC(=O)c1ccc(N2C(=N)S/C(=C\c3ccc(N4CCOCC4)cc3)C2=O)cc1,15% (inactive)
11,COc1ccc(C(=O)NC(=S)Nc2ccc(Br)cn2)cc1OC,21% (inactive)
12,O=C(Nc1cccc(Cl)c1)OCCOc1ccccc1,48% (inactive)
13,CC(=O)/C=C/c1ccc(-c2cc(Cl)ccc2Cl)o1,54% (active)
14,COc1cc(NC(=S)NC(=O)c2cccc(Cl)c2)ccc1NC(=O)c1cc2ccccc2o1,11% (inactive)
15,Cc1ccc(C)c(OCCOc2cccc(/C=C3\SC(=S)NC3=O)c2)c1,54% (active)
16,COc1ccc2oc(=O)c(-c3nnc(Nc4ccccc4C)s3)cc2c1,10% (inactive)
17,CCOc1cc(/C=N/NC(=O)C(=O)NCc2ccc(Cl)cc2)ccc1O,1% (inactive)
18,O=C1NC(=O)N(c2ccccc2F)C(=O)/C1=C/c1ccc(I)o1,0% (inactive)
19,CCOc1ccccc1N(CC(=O)Nc1cccc(Br)c1)S(C)(=O)=O,16% (inactive)
20,COc1cc(C=C2C(=O)NC(=O)NC2=O)ccc1OCc1c(C)no[n+]1[O-],6% (inactive)
21,CCc1ccc(C(=O)CSC2=C(C#N)C(c3ccc(Br)cc3)C(C(C)=O)=C(C)N2)cc1 (configuration not stated),26% (inactive)
22,Cc1oc(C(=O)O)cc1CSc1nc2ccccc2[nH]1,5% (inactive)
23,Cc1ccc(C(=O)NC(=S)Nc2ccc(O)c(-c3nc4ccccc4s3)c2)cc1,37% (inactive)
24,COc1ccccc1CNC(=O)c1cccc(N(C)C)c1,56% (active)
25,O=C(COc1ccc(Br)cc1Cl)NCCc1ccccc1,16% (inactive)

row,SMILES,inhibition
1,CCOC(=O)C1=C(C)N=c2s/c(=C\c3ccc(-c4ccc(OC)cc4[N+](=O)[O-])o3)c(=O)n2C1c1ccc(C)cc1 (configuration not stated),44% (inactive)
2,O=Cc1cc(Cl)c(OCc2ccc([N+](=O)[O-])cc2)c(Cl)c1,25% (inactive)
3,COc1ccc(C(=O)NC(=S)Nc2ccc(-c3nc4cc(Cl)ccc4o3)cc2)cc1[N+](=O)[O-],53% (active)
4,NC1=NC(=O)/C(=C/c2ccc(OS(=O)(=O)c3cccc([N+](=O)[O-])c3)cc2)S1,25% (inactive)
5,O=C1c2ccccc2C(=O)N1CC(O)Cn1c2ccc(Br)cc2c2cc(Br)ccc21 (configuration not stated),16% (inactive)
6,O=C(Nc1ccc(-c2nc3ccccc3[nH]2)cc1)c1ccc(Cl)cc1,14% (inactive)
7,Cc1cc(Cl)ccc1OC(=O)c1ccc(Br)cc1,34% (inactive)
8,Cc1cc(C=C2C(=O)NC(=S)NC2=O)c(C)n1-c1ccc(Cl)c(Cl)c1,55% (active)
9,O=c1/c(=C/c2cc([N+](=O)[O-])ccc2OCCCOc2ccccc2)sc2nc3ccccc3n12,4% (inactive)
10,COc1cc(/C=C2\C(=O)N(c3ccc(S(N)(=O)=O)cc3)N=C2C)ccc1OCc1ccccc1,53% (active)
11,O=C(N/N=C/c1cc([N+](=O)[O-])ccc1Cl)c1cc2ccccc2o1,35% (inactive)
12,Cc1ccc(NS(=O)(=O)c2cc(Cl)ccc2Cl)c(C)c1,20% (inactive)
13,COc1ccc(-c2nnc(N)s2)cc1,7% (inactive)
14,Nc1nonc1C(=Nc1ccccc1)NOCc1ccc(Cl)cc1Cl,32% (inactive)
15,COc1ccc(-n2nc3cc(C)c(NC(=O)c4ccc(-c5ccc([N+](=O)[O-])cc5OC)o4)cc3n2)cc1,54% (active)
16,COc1cc(Cc2ccc(N/C=C/C(=O)c3ccc(Br)cc3)c(OC)c2)ccc1N/C=C/C(=O)c1ccc(Br)cc1,25% (inactive)
17,Clc1ccc(-c2nnc(-c3ccc4c(c3)OCO4)o2)c(Cl)c1,3% (inactive)
18,Cc1cc(C)cc(NC(=O)Cc2ccccc2)c1,3% (inactive)
19,COc1ccc(OC)c(/C=C2/SC(=O)N(CNc3ccc(Br)cc3C)C2=O)c1,5% (inactive)
20,CCOC(=O)c1c(N)sc(C(=O)Nc2ccc(OC)cc2)c1C,9% (inactive)
21,CCOC(=O)c1c(N)n(CCOC)c2nc3ccccc3nc12,0% (inactive)
22,Cc1cc(C)cc(OC(=O)Cn2c(=O)sc3cccc(Cl)c32)c1,11% (inactive)
23,COc1cc(-c2nc3sc4c(c3c(=O)[nH]2)CCCC4)ccc1OCc1cccc(F)c1,56% (active)
24,CCC(=O)Nc1sc(Cc2ccccc2)c(C)c1C(N)=O,1% (inactive)
25,Nc1ccc(-c2nc3cc(Cl)cc(Cl)c3o2)cc1,22% (inactive)

row,SMILES,inhibition
1,O=C(N/N=C/c1ccc(O)cc1)c1ccc([N+](=O)[O-])cc1,0% (inactive)
2,COc1cccc(OCCOc2ccc(Br)cc2/C=C2/SC(=S)NC2=O)c1,55% (active)
3,Cc1cc(C)c2oc(-c3cccc(NC(=O)Cc4ccc(Cl)cc4)c3)nc2c1,25% (inactive)
4,O=C(COc1ccc2ccccc2c1)N/N=C/c1ccccc1Br,13% (inactive)
5,N#C/C(=C\c1cc(Br)ccc1OCc1ccccc1)C(N)=O,10% (inactive)
6,O=C1NC(=S)S/C1=C\c1cccc(OS(=O)(=O)c2ccc([N+](=O)[O-])cc2)c1,57% (active)
7,COc1ccc(Br)cc1C(=O)Nc1ccc(Cl)cn1,26% (inactive)
8,CCOC(=O)C1=C(C)N(c2ccccc2)C(=O)C1,10% (inactive)
9,O=C(NCc1ccccn1)C(=O)Nc1ccc(Oc2ccccc2)cc1,54% (active)
10,O=C(NC(=S)Nc1ccc(-c2nc3cc(Cl)ccc3o2)cc1)c1ccc(F)cc1,8% (inactive)
11,Cc1ccc(N(Cc2ccc(C(=O)N/N=C/c3cc(Br)c(C)o3)cc2)S(C)(=O)=O)cc1C,19% (inactive)
12,O=C(NC(=S)Nc1cc([N+](=O)[O-])ccc1Cl)c1cccc2ccccc12,51% (active)
13,CC(=O)OCCNc1ccc2noc3c2c1C(=O)c1ccccc1-3,0% (inactive)
14,O=C(NC(=S)Nc1ccc(Cl)cn1)c1cccc(F)c1,13% (inactive)
15,Cn1c2ccccc2c2nnc(SCCN3CCOCC3)nc21,0% (inactive)
16,CCN1C(=O)/C(=C\c2ccc(O)c(OC)c2)SC1=S,36% (inactive)
17,Cc1nnc(N/N=C/c2ccc(C(=O)O)cc2)[nH]c1=O,10% (inactive)
18,Cc1ccc([N+](=O)[O-])cc1-c1ccc(/C=C(\C#N)c2nc3ccccc3[nH]2)o1,58% (active)
19,Oc1ccc(Br)cc1/C=N/c1c(-c2ccco2)nc2ccccn12,15% (inactive)
20,CCOC(=O)c1c(C)oc2ccc(OC(=O)c3ccc(C)cc3)cc12,0% (inactive)
21,CC1=NN(c2ccc(S(N)(=O)=O)cc2)C(=O)/C1=C\c1ccc(-c2ccc(Cl)cc2)o1,43% (inactive)
22,O=C(NC(=S)Nc1ccc(Br)cc1)c1ccc(Cl)cc1,1% (inactive)
